PubChem BioAssay (NCI)
About 83,000 compounds went through this panel and 20% of them were active in at least one assay; those are over-represented in the sample as a whole.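 Results are percent growth after 48 hours of single-concentration exposure. 100 means growth as in untreated cells, lower positive values show inhibition; negative values down to -100 show cell death.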 Values without a mark were called inactive. Active and inactive are the calls of the source. How the source made its calls: active means growth percent below 10; inactive means the rest.

How the values were obtained:
Experiment in all cases: NCI-60 one-dose screen, 48 h (100 = growth as untreated, 0 = no growth, -100 = all killed)
Conditions in all cases: 10 µM unless noted
SR leukemia = tested on: SR leukemia
RPMI-8226 leukemia = tested on: RPMI-8226 leukemia
OVCAR-8 ovarian = tested on: OVCAR-8 ovarian
OVCAR-5 ovarian = tested on: OVCAR-5 ovarian
OVCAR-4 ovarian = tested on: OVCAR-4 ovarian
SK-OV-3 ovarian = tested on: SK-OV-3 ovarian
IGROV1 ovarian = tested on: IGROV1 ovarian
OVCAR-3 ovarian = tested on: OVCAR-3 ovarian
HS 578T breast = tested on: HS 578T breast
NCI/ADR-RES ovarian = tested on: NCI/ADR-RES ovarian
T-47D breast = tested on: T-47D breast
MDA-MB-435 melanoma = tested on: MDA-MB-435 melanoma
SW-620 colon = tested on: SW-620 colon
MCF7 breast = tested on: MCF7 breast
HCC-2998 colon = tested on: HCC-2998 colon
KM12 colon = tested on: KM12 colon
BT-549 breast = tested on: BT-549 breast
HCT-116 colon = tested on: HCT-116 colon

Structure (SMILES)	growth (SR leukemia)	growth (RPMI-8226 leukemia)	growth (OVCAR-8 ovarian) [%]	growth (OVCAR-5 ovarian) [%]	growth (OVCAR-4 ovarian) [%]	growth (SK-OV-3 ovarian) [%]	growth (IGROV1 ovarian) [%]	growth (OVCAR-3 ovarian)	growth (HS 578T breast)	growth (NCI/ADR-RES ovarian)	growth (T-47D breast) [%]	growth (MDA-MB-435 melanoma)	growth (SW-620 colon) [%]	growth (MCF7 breast)	growth (HCC-2998 colon) [%]	growth (KM12 colon) [%]	growth (BT-549 breast)	growth (HCT-116 colon) [%]
Fc1ccc(Nc2nc(Nc3ccc(-c4nc5ccccc5[nH]4)cc3)c3cn[nH]c3n2)cc1	-21.1% (active)	1.66% (active)	56.8	106	81.8	90.3	81.6	20.3%	93.5%	67.5%	12.1	90.3%	10.9	4.38% (active)	82.9	54.4	–	–
CCOC(=O)c1ccc(NC(=O)CCCN(CC)CC)cc1	92.8%	97.8%	102	106	111	109	107	105%	119%	99%	–	108%	110	96%	102	104	83.1%	87.3
Cc1c(C(N)=O)sc2nc(C)n(/N=c3\scc(-c4ccccc4)n3Cc3ccccc3)c(=O)c12	12.8%	-10.3% (active)	14.7	47.9	33.5	58.6	10.9	4.32% (active)	-14.6% (active)	18.9%	–	12.2%	12.5	17.3%	57.1	13.6	-6.7% (active)	29.1
CC(=O)NCC(=O)Nc1ccc(-c2nnc3ccccn23)nc1.CC(=O)NCC(=O)Nc1ccc(-c2nnc3ccccn23)nc1.[Pt+2]	104%	108%	94.3	114	119	112	106	107%	104%	106%	105	114%	–	110%	106	109	114%	95.4
N#Cc1c(N)n2c(nc1=Nc1ccc(Cl)cc1)sc1cc(Cl)ccc12	22.6%	87.2%	64.9	105	63.1	77.2	95.9	98.1%	33.3%	73.1%	73.8	102%	87.9	60.5%	107	29.5	–	89.1
COc1ccc(/C(C)=N/NS(=O)(=O)c2ccc(C)cc2)cc1OC	137%	95.3%	104	109	107	86.8	114	110%	97.2%	101%	87.8	103%	102	102%	99.9	108	100%	95.1
Cc1nc(Nc2ccc(NC(=S)Nc3ccccc3)cc2)nc2nc(SCc3ccccc3)[nH]c(=O)c12	61.8%	67%	82.4	102	106	109	65.7	112%	105%	110%	88.5	109%	108	87.3%	111	107	–	112
Cc1cccc(-c2cc(O)c(C(=O)N3CCOCC3)s2)c1	25.5%	41.7%	46	92.1	77.3	41.7	50	15%	53.8%	6.7% (active)	–	-50% (active)	28	19.5%	63.2	25.5	51.2%	27.7
C[C@@H]1C(=O)N(C[C@H](Cc2ccccc2)NC(=O)OCc2ccccc2)[C@]1(Cc1ccccc1)C(=O)OC(C)(C)C	64.4%	41.3%	66.9	91.5	52.4	70.2	69.7	70.3%	79.4%	63%	43.3	76.9%	83.2	61.1%	87.7	70.3	–	–
